Experimental data from PubChem BioAssay AID684 (PCMD, 2007).
The campaign covered roughly 62,000 compounds. About 95 (0.2%) were called active. Rule as the data show it: active = inhibition above about 20% (passing the limit was not always enough); inactive = the rest. The full list was thinned out, with actives kept by preference.

target: Coagulation factor XII (Homo sapiens) (UniProt P00748); assay: human factor XIIa inhibitors, primary screen, biochemical, pooled compound mixtures, fluorogenic substrate (AID 684); conditions: purified FXIIa, at 5 µM, active compounds read high;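 also: 0% = enzyme without compound and 100% = no enzyme blank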
Sequence (P00748 20-372 limits assumed): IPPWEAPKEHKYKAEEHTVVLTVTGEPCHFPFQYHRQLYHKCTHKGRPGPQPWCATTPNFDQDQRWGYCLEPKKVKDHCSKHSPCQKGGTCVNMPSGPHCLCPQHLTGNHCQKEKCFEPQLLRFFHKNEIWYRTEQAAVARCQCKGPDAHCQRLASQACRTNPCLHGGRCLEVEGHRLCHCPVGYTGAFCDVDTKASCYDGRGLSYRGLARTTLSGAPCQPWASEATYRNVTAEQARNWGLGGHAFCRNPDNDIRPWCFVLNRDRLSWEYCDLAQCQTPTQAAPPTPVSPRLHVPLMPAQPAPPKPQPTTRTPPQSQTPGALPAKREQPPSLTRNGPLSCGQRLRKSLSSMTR
Sequence (P00748 373-615 limits assumed): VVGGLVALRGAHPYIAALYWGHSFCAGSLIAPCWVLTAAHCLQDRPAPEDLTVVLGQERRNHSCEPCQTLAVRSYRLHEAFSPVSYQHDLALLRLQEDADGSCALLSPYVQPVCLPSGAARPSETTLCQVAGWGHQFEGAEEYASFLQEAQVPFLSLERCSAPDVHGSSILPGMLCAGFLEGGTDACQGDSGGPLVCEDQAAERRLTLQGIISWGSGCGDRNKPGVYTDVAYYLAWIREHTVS

inhibition, inactive:
CCc1nnc(NS(=O)(=O)c2ccc(NS(=O)(=O)c3ccccc3)cc2)s1 -2.69%, CCn1cc(C(=O)NCC2COc3ccccc3O2)c2cc(OC)c(OC)cc2c1=O (stereo unspecified) 3.64%, COc1cccc(NC(=O)c2ccccc2SC)c1 -1.39%, O=C(O)c1ccc(COCC(F)(F)F)cc1 7.12%, O=C(NCc1cccnc1)c1cn(-c2ccccc2)nc1-c1cccs1 5.99%, O=C(CCS(=O)(=O)c1ccccc1)Nc1nc2c(s1)CCCC2 24.1%, N#CC(C(=O)c1ccc(S(=O)(=O)N2CCCCCC2)cc1)c1nc2ccccc2[nH]1 (stereo unspecified) -9.55%, c1nnc2c3c4c(sc3ncn12)CCC4 -20.4%, CCC(C(=O)Nc1ncccn1)(C(F)(F)F)C(F)(F)F 9.39%, Cc1cccc(C(=O)Nc2ccc(CC(=O)O)cc2)c1 3.19%, Cc1cc(=O)n2nc(N3CCCC3C(=O)NCCCN3CC(C)CC(C)C3)sc2n1 (stereo unspecified) -7.38%, Cc1ccn2cc(-c3nonc3C)cc2c1 9.55%, COC(=O)C1=C(C)Nc2ncnn2C1c1ccco1 (stereo unspecified) 15.1%, COc1ccc(OC)c2[nH]c(=O)c(CCNC(=O)C(C)(C)C)cc12 -10.9%, COc1ccccc1NC(=O)c1ccc(C)s1 -2.31%, COc1ccc(CC(NC(C)=O)C(=O)NC2CCN(C(=O)Nc3ccc(C#N)cc3)CC2)cc1OC (stereo unspecified) -19%, CC1CCCC(NC(=O)CSc2nccn2C)C1C (stereo unspecified) 4.17%, CCOc1ccc(NC(=O)N(CCC(C)C)C(C)c2ccco2)cc1 (stereo unspecified) 29.7%, CCOC(=O)N1CCN(CC(=O)c2c(C)[nH]c3ccccc23)CC1 8.99%, O=C(NCc1cccnc1)c1ccc(CS(=O)(=O)c2ccc(Br)cc2)o1 -21.3%, C=CCNC(=O)CSc1nc2sc(C)c(C)c2c(=O)[nH]1 7.21%, Clc1cccc(Cl)c1Cn1nnc(-c2cccs2)n1 2.33%, O=C(Nc1cccc2cccnc12)c1cccc(N2C(=O)CCC2=O)c1 8.88%, Cc1csc(NC(=O)CN2CCCCCC2)n1 7.17%, Cc1nnc(SCc2cc(=O)[nH]c(N3CCN(Cc4ccccc4)CC3)n2)s1 2.33%, O=c1[nH][nH]c(=O)c2cc(N3CCCC3)ccc12 10.2%
